The record followed here is PubChem BioAssay AID1508637 (National Center for Advancing Translational Sciences (NCATS), 2021).

Records with an inconclusive call do not appear. Active and inactive are the calls of the source. Calls follow the shape of the dose curve; as a rule, active = well fitted inhibition curve with a large enough effect; inconclusive = small, poorly fitted or top-dose-only effect; inactive = flat fitted curve, though single readings scatter. Residues, ends and D or L forms follow the SMILES beside them. *: point of attachment. Cbz = O=C(OCc1ccccc1)*

A short description of the assay: qHTS for characterization and localization of zebrafish homologs of the human ABCB1 multidrug transporter: empty vector transfected cells. The conditions noted are these: empty vector transfected control cells, CellTiter-Glo luminescence viability, 72 h; series mostly up to 46.1 µM. In outline:
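About 90 known P-gp substrates were titrated onto four cell lines: vector control, MDR-19 (human P-gp) and zebrafish Abcb4 or Abcb5 transfectants. After 72 h, ATP luminescence (CellTiter-Glo) gave curves; cytotoxic required AC50 < 10 uM, >50% response and inhibitory curve class.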
Turning to `CN(C)C/C=C/C(=O)Nc1cccc(C(=O)Nc2ccc(Nc3nccc(-c4cccnc4)n3)cc2)c1`, the Potency is 18.7 µM (active). Under `C=CCNC1=C2CC(C)CC(OC)C(O)C(C)/C=C(\C)C(OC(N)=O)C(OC)/C=C/C=C(\C)C(=O)NC(=CC1=O)C2=O` (centres undefined) stands 1.48 µM (active). The result for `Oc1ccc(-c2ccc(-c3cc(Nc4cccc(CNC5CC5)c4)n[nH]3)cc2)c(O)c1` reads 2.96 µM (active); that for `CC[C@@]1([C@@H]2O[C@@H]([C@H]3O[C@@](O)(CO)[C@H](C)C[C@@H]3C)C[C@@H]2C)CC[C@H]([C@]2(C)CC[C@]3(C[C@H](O)[C@@H](C)[C@@H]([C@@H](C)[C@@H](OC)[C@H](C)C(=O)O)O3)O2)O1`, 0.148 µM (active).

On to `CN(C)CCN(C)C(=O)c1ccc(NC(=O)Nc2ccc(-c3nc(N4CCOCC4)c4ccn(CC(F)(F)F)c4n3)cc2)cc1`, for which the Potency was 0.264 µM (active). On to `COc1cc2c(NC3CCN(C(C)C)CC3)nc(N3CCCN(C)CC3)nc2cc1OCCCN1CCCC1`, for which the Potency was 16.6 µM (active). Turning to `CC(C)C[C@@H](C=O)NC(=O)[C@H](CC(C)C)NC(=O)[C@H](CC(C)C)NC(=O)OCc1ccccc1` (Cbz-Leu-Leu-Leu-aldehyde), the Potency is 1.32 µM (active). Regarding `Cc1[nH]c2ccccc2c1CCNCc1ccc(/C=C/C(=O)NO)cc1`, the Potency was 0.235 µM (active).

For `CO[C@H]1/C=C/C=C/C=C/C[C@H](OC(=O)[C@@H](C)NC(=O)C2CCCCC2)[C@H](C)[C@@H](O)/C(C)=C/CCc2cc(O)cc(c2)NC(=O)C1`, the Potency is 0.277 µM (active).
